What all share (assay): DAPPL (digital affinity profiling via proximity ligation, sequencing); 10 mM Tris-HCl pH 7.5, 50 mM NaCl, 1 mM DTT, 4% glycerol, room temperature, 30 min; GST-TFs on glutathione beads, 16-mer random dsDNA library, 0.1% formaldehyde crosslink after washing; high values mean tight binding
Common to all, as to settings: protein: recombinant; tags: N-terminal GST; dsDNA, one strand shown

One experiment addresses T1, FLI1 (Homo sapiens, UniProt Q01543 1-452).
T1 sequence: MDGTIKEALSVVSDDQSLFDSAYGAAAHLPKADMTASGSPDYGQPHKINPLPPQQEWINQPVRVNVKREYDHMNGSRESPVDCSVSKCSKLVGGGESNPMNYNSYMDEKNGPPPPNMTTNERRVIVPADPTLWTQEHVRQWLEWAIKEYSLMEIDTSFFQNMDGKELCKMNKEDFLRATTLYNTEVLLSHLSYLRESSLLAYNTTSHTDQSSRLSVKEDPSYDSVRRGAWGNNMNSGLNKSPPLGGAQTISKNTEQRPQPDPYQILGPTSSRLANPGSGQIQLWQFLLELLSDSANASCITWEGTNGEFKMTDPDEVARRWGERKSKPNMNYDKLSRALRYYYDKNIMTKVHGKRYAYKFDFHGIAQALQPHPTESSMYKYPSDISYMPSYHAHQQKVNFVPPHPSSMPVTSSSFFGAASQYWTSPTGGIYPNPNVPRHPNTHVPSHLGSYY
The essentials: (§1)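 A tag-only sample was pooled with DNA-barcoded human transcription factors that had been expressed in yeast as GST fusions and captured on glutathione beads. The pools were incubated for 30 min at room temperature with 200 nmole of a random double-stranded 16-mer DNA library in Tris/NaCl/DTT/glycerol buffer, then washed, crosslinked with 0.1% formaldehyde, proximity-ligated (BsaI/T4 ligase, 1 h, 37 °C), PCR-amplified and sequenced on an Illumina NextSeq500. Binding signal is each hexamer's read frequency for a factor divided by its frequency for the tag-only sample.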

A further experiment concerns the target ELF1 (Homo sapiens, UniProt P32519 1-619). In a few lines: as §1
A further experiment addresses SPI1 (Homo sapiens, UniProt P17947 1-270). In a few lines: as §1
The next experiment deals with SPIB (Homo sapiens, UniProt Q01892 1-262). The essentials: as §1
A further experiment concerns the target ETV5 (Homo sapiens, UniProt P41161 1-510). The essentials: as §1
A further experiment concerns the target T2, SPIC (Homo sapiens, UniProt Q8N5J4 1-248).
T2 sequence: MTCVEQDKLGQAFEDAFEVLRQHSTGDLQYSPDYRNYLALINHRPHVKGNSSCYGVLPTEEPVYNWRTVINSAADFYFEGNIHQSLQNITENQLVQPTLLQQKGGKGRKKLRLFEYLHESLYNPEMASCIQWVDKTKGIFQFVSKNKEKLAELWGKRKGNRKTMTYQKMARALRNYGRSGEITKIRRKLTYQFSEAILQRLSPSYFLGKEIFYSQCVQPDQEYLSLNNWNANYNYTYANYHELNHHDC
In a few lines:
as §1

The next experiment concerns the target T3, ERF (Homo sapiens, UniProt P50548 1-548).
T3 sequence: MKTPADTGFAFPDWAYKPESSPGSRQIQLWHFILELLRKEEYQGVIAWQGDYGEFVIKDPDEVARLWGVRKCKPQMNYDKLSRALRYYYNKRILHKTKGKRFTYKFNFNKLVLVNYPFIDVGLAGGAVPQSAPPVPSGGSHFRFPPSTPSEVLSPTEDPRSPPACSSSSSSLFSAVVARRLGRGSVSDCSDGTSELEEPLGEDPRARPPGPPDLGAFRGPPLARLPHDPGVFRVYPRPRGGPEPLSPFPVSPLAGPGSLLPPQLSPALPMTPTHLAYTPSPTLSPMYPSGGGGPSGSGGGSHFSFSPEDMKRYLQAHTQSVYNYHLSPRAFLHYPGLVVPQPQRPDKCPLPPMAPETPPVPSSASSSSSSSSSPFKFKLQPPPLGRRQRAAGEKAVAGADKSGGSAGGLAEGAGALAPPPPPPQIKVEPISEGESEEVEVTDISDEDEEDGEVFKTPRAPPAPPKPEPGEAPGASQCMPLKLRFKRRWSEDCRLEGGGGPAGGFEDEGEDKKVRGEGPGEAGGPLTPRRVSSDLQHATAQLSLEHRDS
The essentials: as §1

The target in a further experiment is T4, ETV3L (Homo sapiens, UniProt Q6ZN32 1-361).
T4 sequence: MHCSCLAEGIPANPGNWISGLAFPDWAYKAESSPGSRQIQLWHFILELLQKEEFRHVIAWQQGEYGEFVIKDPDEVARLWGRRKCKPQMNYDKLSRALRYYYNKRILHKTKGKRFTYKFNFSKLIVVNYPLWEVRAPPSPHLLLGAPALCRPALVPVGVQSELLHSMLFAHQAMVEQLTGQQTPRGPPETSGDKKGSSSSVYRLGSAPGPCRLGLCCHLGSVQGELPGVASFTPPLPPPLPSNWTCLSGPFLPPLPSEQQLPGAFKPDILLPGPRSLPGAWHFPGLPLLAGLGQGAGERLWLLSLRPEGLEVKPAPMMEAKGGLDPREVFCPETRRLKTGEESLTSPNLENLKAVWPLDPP
The essentials: as §1

A further experiment has as its target T5, ETS2 (Homo sapiens, UniProt P15036 1-469).
T5 sequence: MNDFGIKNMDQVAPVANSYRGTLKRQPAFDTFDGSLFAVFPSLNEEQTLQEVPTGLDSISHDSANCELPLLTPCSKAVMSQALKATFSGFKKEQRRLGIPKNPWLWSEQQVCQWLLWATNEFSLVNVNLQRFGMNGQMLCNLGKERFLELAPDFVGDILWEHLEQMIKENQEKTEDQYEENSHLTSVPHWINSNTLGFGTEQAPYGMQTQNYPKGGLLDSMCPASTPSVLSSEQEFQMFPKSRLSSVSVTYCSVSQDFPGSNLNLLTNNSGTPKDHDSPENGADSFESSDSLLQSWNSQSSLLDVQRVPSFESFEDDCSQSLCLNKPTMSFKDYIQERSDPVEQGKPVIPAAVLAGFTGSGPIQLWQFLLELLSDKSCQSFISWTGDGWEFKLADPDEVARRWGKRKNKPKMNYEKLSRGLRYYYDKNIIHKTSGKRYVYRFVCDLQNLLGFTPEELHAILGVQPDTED
In a few lines: as §1

The target of a further experiment is T6, SPDEF (Homo sapiens, UniProt O95238 1-335).
T6 sequence: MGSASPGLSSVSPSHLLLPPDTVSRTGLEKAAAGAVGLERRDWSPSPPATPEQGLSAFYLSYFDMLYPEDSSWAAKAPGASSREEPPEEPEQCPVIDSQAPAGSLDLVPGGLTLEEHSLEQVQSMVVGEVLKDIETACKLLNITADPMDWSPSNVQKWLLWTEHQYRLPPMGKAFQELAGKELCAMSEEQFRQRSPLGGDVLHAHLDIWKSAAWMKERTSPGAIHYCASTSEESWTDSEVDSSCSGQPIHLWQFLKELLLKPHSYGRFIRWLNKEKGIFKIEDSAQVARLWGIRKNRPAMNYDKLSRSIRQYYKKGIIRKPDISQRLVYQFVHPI
The essentials:
as §1

Another experiment deals with ETV6 (Homo sapiens, UniProt P41212 1-452). In a few lines:
as §1

For a further experiment, the target named is T7, ELK1 (Homo sapiens, UniProt P19419 1-428).
T7 sequence: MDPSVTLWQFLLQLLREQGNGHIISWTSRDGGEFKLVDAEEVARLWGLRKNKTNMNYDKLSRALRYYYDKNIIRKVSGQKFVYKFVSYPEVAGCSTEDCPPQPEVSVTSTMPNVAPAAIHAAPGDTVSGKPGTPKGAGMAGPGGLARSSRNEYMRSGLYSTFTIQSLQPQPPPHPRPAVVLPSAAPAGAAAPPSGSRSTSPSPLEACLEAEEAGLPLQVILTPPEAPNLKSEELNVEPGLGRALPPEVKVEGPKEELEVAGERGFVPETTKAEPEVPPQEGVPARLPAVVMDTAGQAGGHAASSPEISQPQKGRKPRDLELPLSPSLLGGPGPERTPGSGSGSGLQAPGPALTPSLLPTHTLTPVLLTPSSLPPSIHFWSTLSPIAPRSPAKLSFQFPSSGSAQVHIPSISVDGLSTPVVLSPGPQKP
In a few lines: as §1

The next experiment concerns the target T8, ERG (Homo sapiens, UniProt P11308 1-479).
T8 sequence: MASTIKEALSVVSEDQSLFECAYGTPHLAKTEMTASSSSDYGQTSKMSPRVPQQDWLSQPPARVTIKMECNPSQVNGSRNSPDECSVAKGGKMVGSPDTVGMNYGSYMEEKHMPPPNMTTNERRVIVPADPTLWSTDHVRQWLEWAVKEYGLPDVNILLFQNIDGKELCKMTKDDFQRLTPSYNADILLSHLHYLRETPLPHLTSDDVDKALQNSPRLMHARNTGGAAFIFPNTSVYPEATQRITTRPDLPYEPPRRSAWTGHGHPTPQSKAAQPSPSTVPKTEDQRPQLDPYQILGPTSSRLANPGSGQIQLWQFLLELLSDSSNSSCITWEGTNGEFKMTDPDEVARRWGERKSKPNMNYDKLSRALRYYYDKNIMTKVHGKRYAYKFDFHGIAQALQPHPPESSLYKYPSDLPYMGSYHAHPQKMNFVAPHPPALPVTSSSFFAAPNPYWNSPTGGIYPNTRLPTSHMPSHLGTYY
The essentials:
as §1

For the next experiment, the target named is T9, EHF (Homo sapiens, UniProt Q9NZC4 1-300).
T9 sequence: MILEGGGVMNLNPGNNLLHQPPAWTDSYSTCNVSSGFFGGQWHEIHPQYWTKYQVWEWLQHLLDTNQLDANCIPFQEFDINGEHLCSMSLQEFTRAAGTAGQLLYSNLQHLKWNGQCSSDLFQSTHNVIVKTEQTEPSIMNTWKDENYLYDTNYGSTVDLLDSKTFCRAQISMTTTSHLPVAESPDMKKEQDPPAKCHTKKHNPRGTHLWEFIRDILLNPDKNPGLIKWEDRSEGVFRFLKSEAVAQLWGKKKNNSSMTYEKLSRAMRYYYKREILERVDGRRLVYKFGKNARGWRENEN
In a few lines: as §1

The target of another experiment is T10, FEV (Homo sapiens, UniProt Q99581 1-238).
T10 sequence: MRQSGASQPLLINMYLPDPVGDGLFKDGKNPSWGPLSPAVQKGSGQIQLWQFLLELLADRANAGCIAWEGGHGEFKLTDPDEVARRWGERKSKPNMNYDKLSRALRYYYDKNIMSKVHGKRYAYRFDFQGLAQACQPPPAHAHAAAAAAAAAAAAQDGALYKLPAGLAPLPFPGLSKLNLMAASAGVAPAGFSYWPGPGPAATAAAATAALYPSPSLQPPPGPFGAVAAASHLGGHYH
In a few lines:
as §1

The target of a further experiment is ETV1 (Homo sapiens, UniProt P50549 1-477). In a few lines:
as §1

The target in a further experiment is T11, ELF5 (Homo sapiens, UniProt Q9UKW6-2 1-255).
T11 sequence: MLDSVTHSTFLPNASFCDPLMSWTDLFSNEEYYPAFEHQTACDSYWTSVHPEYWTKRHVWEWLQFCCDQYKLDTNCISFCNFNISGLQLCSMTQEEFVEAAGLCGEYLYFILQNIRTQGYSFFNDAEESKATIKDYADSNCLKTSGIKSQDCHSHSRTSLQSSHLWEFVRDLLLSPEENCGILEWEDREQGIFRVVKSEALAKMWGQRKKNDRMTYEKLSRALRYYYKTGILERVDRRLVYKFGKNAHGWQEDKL
The essentials:
as §1

A further experiment concerns the target T12, ETV3 (Homo sapiens, UniProt P41162-2 1-143).
T12 sequence: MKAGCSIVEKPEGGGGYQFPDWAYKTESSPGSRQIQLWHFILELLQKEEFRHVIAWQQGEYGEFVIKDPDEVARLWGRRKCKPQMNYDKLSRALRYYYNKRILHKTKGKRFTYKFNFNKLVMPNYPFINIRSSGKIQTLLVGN
In a few lines:
as §1

Two sequences from article PMC7862700, “An all-to-all approach to the identification of sequence-specific readers for epigenetic DNA modifications on cytosine” can be followed below.

SPIB, sequence (Q01892 whole entry): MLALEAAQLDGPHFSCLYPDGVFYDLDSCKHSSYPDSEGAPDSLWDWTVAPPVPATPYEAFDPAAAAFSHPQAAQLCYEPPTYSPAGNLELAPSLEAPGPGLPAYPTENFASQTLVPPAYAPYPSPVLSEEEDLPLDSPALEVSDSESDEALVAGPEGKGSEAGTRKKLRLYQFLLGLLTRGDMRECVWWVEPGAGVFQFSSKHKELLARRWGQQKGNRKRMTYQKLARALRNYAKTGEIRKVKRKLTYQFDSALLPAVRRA
ETV6, sequence (P41212 whole entry): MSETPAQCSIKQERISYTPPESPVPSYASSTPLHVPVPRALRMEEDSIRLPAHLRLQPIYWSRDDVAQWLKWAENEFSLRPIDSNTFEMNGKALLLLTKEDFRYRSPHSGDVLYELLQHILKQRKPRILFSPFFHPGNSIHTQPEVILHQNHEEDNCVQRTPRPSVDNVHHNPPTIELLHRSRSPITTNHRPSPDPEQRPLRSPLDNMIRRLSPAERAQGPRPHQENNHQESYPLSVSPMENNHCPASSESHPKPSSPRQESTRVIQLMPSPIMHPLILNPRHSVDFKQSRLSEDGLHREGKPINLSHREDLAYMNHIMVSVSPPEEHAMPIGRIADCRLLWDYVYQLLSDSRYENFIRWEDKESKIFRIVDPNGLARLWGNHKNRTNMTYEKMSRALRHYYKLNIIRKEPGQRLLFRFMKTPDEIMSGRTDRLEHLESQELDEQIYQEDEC
ETV5, sequence (P41161 whole entry): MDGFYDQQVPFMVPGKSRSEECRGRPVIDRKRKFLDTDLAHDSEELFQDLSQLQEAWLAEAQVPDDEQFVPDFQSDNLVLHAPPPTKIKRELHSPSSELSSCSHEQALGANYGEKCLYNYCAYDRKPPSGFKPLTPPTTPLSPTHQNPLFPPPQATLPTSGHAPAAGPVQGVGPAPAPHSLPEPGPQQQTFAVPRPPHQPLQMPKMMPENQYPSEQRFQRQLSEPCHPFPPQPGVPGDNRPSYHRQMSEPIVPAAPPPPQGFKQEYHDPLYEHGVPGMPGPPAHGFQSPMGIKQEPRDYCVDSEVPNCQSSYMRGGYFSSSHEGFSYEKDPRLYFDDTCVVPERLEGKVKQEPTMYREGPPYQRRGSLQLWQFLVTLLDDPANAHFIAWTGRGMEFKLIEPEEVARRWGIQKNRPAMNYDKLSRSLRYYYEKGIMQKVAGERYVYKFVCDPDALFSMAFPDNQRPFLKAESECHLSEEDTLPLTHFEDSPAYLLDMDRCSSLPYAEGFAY
ELF1, sequence (P32519 whole entry): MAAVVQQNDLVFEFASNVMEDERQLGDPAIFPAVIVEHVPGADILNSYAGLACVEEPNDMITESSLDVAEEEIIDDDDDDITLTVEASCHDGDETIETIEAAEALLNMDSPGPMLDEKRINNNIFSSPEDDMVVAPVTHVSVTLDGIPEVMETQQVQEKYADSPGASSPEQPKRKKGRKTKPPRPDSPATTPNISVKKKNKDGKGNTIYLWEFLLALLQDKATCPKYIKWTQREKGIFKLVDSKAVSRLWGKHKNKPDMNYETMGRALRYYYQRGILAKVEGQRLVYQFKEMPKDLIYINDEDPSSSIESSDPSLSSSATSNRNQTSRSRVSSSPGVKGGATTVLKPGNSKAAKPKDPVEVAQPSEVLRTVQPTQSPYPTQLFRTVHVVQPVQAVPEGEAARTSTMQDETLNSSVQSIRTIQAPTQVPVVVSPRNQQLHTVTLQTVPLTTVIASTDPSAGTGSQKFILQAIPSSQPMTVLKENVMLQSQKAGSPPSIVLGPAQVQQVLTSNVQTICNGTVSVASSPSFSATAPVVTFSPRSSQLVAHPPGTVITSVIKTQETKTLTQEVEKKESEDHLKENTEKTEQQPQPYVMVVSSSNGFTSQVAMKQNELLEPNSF
ETV1, sequence (P50549 whole entry): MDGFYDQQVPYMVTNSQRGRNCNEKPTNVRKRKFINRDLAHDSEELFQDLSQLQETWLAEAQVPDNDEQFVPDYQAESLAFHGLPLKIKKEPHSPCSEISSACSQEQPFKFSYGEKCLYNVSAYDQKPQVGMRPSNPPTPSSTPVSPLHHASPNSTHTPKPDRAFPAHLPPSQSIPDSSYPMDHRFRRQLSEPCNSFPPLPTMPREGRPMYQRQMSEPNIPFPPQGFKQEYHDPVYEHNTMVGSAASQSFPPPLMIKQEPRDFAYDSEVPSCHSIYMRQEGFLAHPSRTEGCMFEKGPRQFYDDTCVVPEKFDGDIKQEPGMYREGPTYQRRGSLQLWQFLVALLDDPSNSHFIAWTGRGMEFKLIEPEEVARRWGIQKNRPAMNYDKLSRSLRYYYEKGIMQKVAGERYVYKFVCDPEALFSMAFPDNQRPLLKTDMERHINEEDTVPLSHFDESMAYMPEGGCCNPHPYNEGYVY

For GTTATA, the binding signal was 1.12 fold enrichment (6-mer frequency, TF over GST control) with FLI1; 1.03 fold enrichment (6-mer frequency, TF over GST control) in the experiment with ELF1; 1.01 fold enrichment (6-mer frequency, TF over GST control) with SPI1; 1.03 fold enrichment (6-mer frequency, TF over GST control) in the experiment with SPIB; 1.04 fold enrichment (6-mer frequency, TF over GST control) with ETV5; 1.15 fold enrichment (6-mer frequency, TF over GST control) with SPIC. For the same sequence, the binding signal was 1.03 fold enrichment (6-mer frequency, TF over GST control) in the experiment with ERF; 1.06 fold enrichment (6-mer frequency, TF over GST control) in the experiment with ETV3L; 1.06 fold enrichment (6-mer frequency, TF over GST control) with ETS2; 1.03 fold enrichment (6-mer frequency, TF over GST control) with SPDEF; 1 fold enrichment (6-mer frequency, TF over GST control) with ETV6.

As for AACGGA, the binding signal is 1.05 fold enrichment (6-mer frequency, TF over GST control) with FLI1; 1.08 fold enrichment (6-mer frequency, TF over GST control) with ELK1; 1.18 fold enrichment (6-mer frequency, TF over GST control) in the experiment with ERG; 1.13 fold enrichment (6-mer frequency, TF over GST control) in the experiment with EHF; 1.15 fold enrichment (6-mer frequency, TF over GST control) with SPI1; 1.07 fold enrichment (6-mer frequency, TF over GST control) with SPIB. Moreover, the binding signal with FEV is 1.35 fold enrichment (6-mer frequency, TF over GST control); with ETV5, 1.1 fold enrichment (6-mer frequency, TF over GST control); with SPIC, 1.04 fold enrichment (6-mer frequency, TF over GST control); in the experiment with ETV1, 1.11 fold enrichment (6-mer frequency, TF over GST control); in the experiment with ETV3L, 1.01 fold enrichment (6-mer frequency, TF over GST control); with ETS2, 1.15 fold enrichment (6-mer frequency, TF over GST control). Besides, the binding signal with SPDEF was 1.23 fold enrichment (6-mer frequency, TF over GST control); with ELF5, 1.11 fold enrichment (6-mer frequency, TF over GST control); with ETV3, 1.08 fold enrichment (6-mer frequency, TF over GST control); in the experiment with ETV6 it was 1.2 fold enrichment (6-mer frequency, TF over GST control).
